Measurements taken from PubChem BioAssay (EPA / NIEHS).
Calls of active or inactive are those of the source. How the source made its calls: active means hit-call score of the fitted dose curve at least 0.9, where 1 is the maximum; inactive means score below 0.9.

assay: CCTE_Shafer_MEA_acute_burst_number: CCTE's Neural Acute Assay for Single-Electrode Bursts, Shafer Lab (AID 2284013)
Protocol: CCTE_Shafer_MEA_acute assay is conducted using Axion Biosystems 48 well microelectrode array (MEA) plates and Maestro recording system. Each well of the MEA plate contains a grid of 16 microelectrodes embedded in the culture surface. Electrically active cells, such as neurons, can be cultured over the electrodes, and electrical activity in these cells can be recorded extracellularly. The spontaneous firing of neurons is captured from each electrode on a microsecond timescale providing both temporally and spatially precise data. […] The CCTE_Shafer_MEA_acute assay uses primary cultures of rat cortical neurons. As these cultures mature over time, neural networks develop functional activity and form cohesive networks in which electrical activity can be highly coordinated. Baseline 40-minute recordings are made on days post-plating 13 or 15, followed by a secondary 40-minute recording after chemical exposure.CCTE_Shafer_MEA_acute_burst_number is a component of the CCTE_Shafer_MEA_acute assay. It measures the total number of single-electrode bursts (temporally-clustered groups of action potential firing) during a recording in a microelectrode array (MEA) using Axion Biosystems Maestro 768 channel amplifier with the AxIS adaptive spike detector. The recordings before and after chemical treatment are used to calculate a percent change in the burst number in each well.Data from the assay component CCTE_Shafer_MEA_acute_burst_number was analyzed into 1 assay endpoint. This assay endpoint, CCTE_Shafer_MEA_acute_burst_number, was analyzed in the negative analysis fitting direction relative to DMSO as the negative control and baseline of activity. Using a type of functional reporter, gain or loss-of-signal activity can be used to understand electrical activity.
Spontaneous activity in the cortical cultures was recorded using an Axion Biosystems Maestro 768 channel amplifier and Axion Integrated Studios (AxIS) v1.8 (or later) software. The amplifier recorded from all channels simultaneously (gain = 1200 x; sampling rate = 12.5 kHz/channel): raw signals were filtered with a Butterworth band-pass filter (300-5000 Hz), which filters out slower local field potentials leaving only fast potentials, i.e., "spikes", arising from extracellular currents associated with action potentials (Pine 2006; Wheeler and Nam 2011). On-line spike detection of filtered signals was conducted with the AxIS adaptive spike detector, using a threshold of 8x the root mean squared (rms) noise on each channel. Any electrodes with rms noise levels greater than 5 uV were grounded (e.g., no data were recorded). Once grounded, an electrode was grounded for the duration of the experiment. All recordings were conducted at 37 C. Wells were deemed usable if on the day of the exposure >/= 10 electrodes were active (defined as >/= 5 spikes/min). On DIV 13 or 15, a minimum of three wells from one cortical culture preparation were treated with each compound (0.03-40 uM). Prior to recording baseline activity, each mwMEA plate was placed in the Maestro at 37 C and allowed to sit for 20 min while firing rates stabilized. Baseline activity (40 min) was recorded before the addition of each compound. An additional 40 min of spontaneous activity was recorded in the presence of each compound. Changes in network parameters relative to baseline were assessed following compound treatment.

SMILES | AC50 | outcome
NC(=O)c1nc(-c2cccc(-c3cc(F)ccc3OCC(F)(F)C(F)(F)F)c2)n[nH]1 | 0.446 µM (active) | –
CCCCCCCCCCCCO | – | inactive
C[C@]12CC[C@@H]3c4ccc(O)cc4CC[C@H]3[C@@H]1CC[C@H]2O | – | inactive
CC(C)(C)c1cc(/C=C2\SC(N)=NC2=O)cc(C(C)(C)C)c1O | – | inactive
O=C1O[C@H]([C@@H](O)CO)C(O)=C1O | – | inactive
CC/C(=C(/CC)c1ccc(O)cc1)c1ccc(O)cc1 | – | inactive
Cc1c2ccccc2c(C)c2c1ccc1ccccc12 | – | inactive
CCCCCCCCOC(=O)c1cc(O)c(O)c(O)c1 | 4.91 µM (active) | –
CO[C@H]1/C=C/O[C@@]2(C)Oc3c(C)c(O)c4c(O)c(c(/C=N/N5CCN(C)CC5)c(O)c4c3C2=O)NC(=O)/C(C)=C\C=C\[C@H](C)[C@H](O)[C@@H](C)[C@@H](O)[C@@H](C)[C@H](OC(C)=O)[C@@H]1C | – | inactive
Cc1cc2c(cc1C(F)(F)F)N(C(=O)Nc1ccc(Oc3cccnc3C)nc1)CC2 | – | inactive
COc1cccc([C@H](O)C2CCN(CCc3ccc(F)cc3)CC2)c1OC | 2.88 µM (active) | –
CC(O)CC(C)(C)O (stereo unspecified) | – | inactive
O=c1[nH]sc2ccccc12 | – | inactive
CN(C)C(=O)C1(N2CCCCC2)CCN(CC[C@@]2(c3ccc(Cl)c(Cl)c3)CN(C(=O)c3ccccc3)CCO2)CC1 | 2.11 µM (active) | –
CC(=O)N1CCN(c2ccc(OC[C@H]3CO[C@](Cn4ccnc4)(c4ccc(Cl)cc4Cl)O3)cc2)CC1 | – | inactive
CN1C(=O)CC[C@H]1c1cccnc1 | – | inactive

SMILES | AC50 | outcome
COc1cc(C(=O)NC2CCN(C)CC2)ccc1Nc1ncc2c(n1)N(C1CCCC1)CC(F)(F)C(=O)N2C | – | inactive
O=C(O)c1ccccc1-n1cc(C(=O)O)c(=O)c2cc(Nc3c(F)cc(F)cc3Cl)c(Cl)cc21 | – | inactive
CN(C)c1ccc(C(=C2C=CC(=[N+](C)C)C=C2)c2ccc(N(C)C)cc2)cc1 | 0.348 µM (active) | –
CN(C[C@@H](CC[N+]12CCC(C3CCCCC3)(CC1)CC2)c1ccc(Cl)c(Cl)c1)C(=O)c1cc(C(F)(F)F)cc(C(F)(F)F)c1 | 0.249 µM (active) | –
CCCCOC(=O)c1ccc(O)cc1 | – | inactive
NCc1cccc(C2CCN(C(=O)c3ccc(C#Cc4ccccc4F)o3)CC2)c1 | 8.95 µM (active) | –
CC(C)(c1cc(Br)c(O)c(Br)c1)c1cc(Br)c(O)c(Br)c1 | – | inactive
OC12N=C(c3ccccc3)SC1Cc1cc(Cl)ccc12 (stereo unspecified) | 6.49 µM (active) | –
CCN(Cc1cccc(S(=O)(=O)O)c1)c1ccc(C(=C2C=CC(=[N+](CC)Cc3cccc(S(=O)(=O)O)c3)C=C2)c2ccccc2S(=O)(=O)[O-])cc1 | – | inactive
CCN(CC)C(=O)c1cc(S(=O)(=O)Cc2ccccc2)c(N2CCC(c3ccccc3)CC2)cc1N(CC)CCN(C)C | – | inactive
Clc1ccccc1C(c1ccccc1)(c1ccccc1)n1ccnc1 | 3.26 µM (active) | –
c1ccc2n[nH]nc2c1 | – | inactive
Cc1cn([C@H]2C[C@H](N=[N+]=[N-])[C@@H](CO)O2)c(=O)[nH]c1=O | – | inactive
CC[C@@H]1C[C@H](N(Cc2cc(C(F)(F)F)cc(C(F)(F)F)c2)C(C)=O)c2cc(C(F)(F)F)ccc2N1C(=O)OC(C)C | – | inactive
CC1=CC(=O)/C(=C(/C)O)C(=O)O1 | – | inactive
